Measured values: the supplement of paper PMC6555819

Columns and labels:
Experiment in all cases: PBM binding z-score (relative to random genomic background probes); higher = stronger binding; sequences stand for … in GC…GCGATTGACAGCGTAGAATGAAGG
[1] = test system: PPARg:RXRa DBDmut IVT, anti-RXR (DBD mutation: RXRa K156A/R161A, NR concentration 270 nM, RXRa partner concentration 90 nM)
In short: (§1)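 On custom Agilent 4×180K arrays, double-stranded probes with 34-nt variable regions carried direct-repeat seeds, single-nucleotide variants, half-site ablations or random human genomic background. Ligand-free nuclear receptor dimers were applied for 1 h, and binding was read with antibodies against each partner (one per run). Binding z-scores come from regression-normalized fluorescence, with the random background probes as reference.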

[2] = test system: PPARg:RXRa IVT, anti-PPARg (NR concentration 270 nM, RXRa partner concentration 90 nM)
In short: as §1

[3] = test system: PPARg DBDmut:RXRa IVT, anti-PPARg (DBD mutation: PPARg1 K132A/R137A, NR concentration 270 nM, RXRa partner concentration 90 nM)
In short: as §1

[4] = test system: PPARg DBDmut IVT, anti-PPARg (DBD mutation: PPARg1 K132A/R137A, NR concentration 270 nM)
In short: as §1

[5] = test system: PPARg homodimer (NR concentration 180 nM)
In short: as §1

[6] = test system: PXR:RXRa (NR concentration 270 nM, RXRa partner concentration 90 nM)
In short: as §1

[7] = test system: PXR homodimer (NR concentration 270 nM)
In short: as §1

[8] = test system: RARa:RXR (NR concentration 270 nM, RXRa partner concentration 90 nM)
In short: as §1

[9] = test system: RARa homodimer (NR concentration 270 nM)
In short: as §1

[10] = test system: RARb:RXRa (NR concentration 270 nM, RXRa partner concentration 90 nM)
In short: as §1

Sequence	PBM binding z-score [1]	PBM binding z-score [2]	PBM binding z-score [3]	PBM binding z-score [4]	PBM binding z-score [5]	PBM binding z-score [6]	PBM binding z-score [7]	PBM binding z-score [8]	PBM binding z-score [9]	PBM binding z-score [10]
ATCTCTAGGTAAAAGTTCTGTGAATCCCGAGGAT	2.32	1.91	1.22	1.71	1.06	0.0852	0.034	-0.0223	0.566	0.232
CCTCGGAGGACAGAAGGTCAGTGCTGTCCGCTTT	-0.0749	-0.108	-0.925	-2	1.55	1.18	-0.686	1.65	-0.0741	3.28
TCATATGGGTAAACAGGTGAAAGTCCGTAAGTTA	4.06	3.99	0.27	0.486	0.322	0.505	0.00205	0.571	-0.0494	0.316
TCGCCTAGGTCAGATCGGGCCAGTATACGCTATA	1.92	1.11	-0.622	-0.724	-0.2	1.23	-0.531	1.05	-0.742	3.12
CGTCCAAGGTCAGAGAGGTCAGTAAATGCCGAGT	2.74	3.23	0.177	0.266	4.38	5.96	12	5.41	1.88	5.28
CCTACTGGGCCACGAAAGGTCAGTGATTCAGTGA	4.86	5.84	1.69	0.78	3.12	3.42	0.0598	3.82	1.31	3.81
ACTCGGAGGACAAAGGTCAGAGGTACGCCAGTGA	0.77	3.42	0.61	0.441	3.17	3.86	0.587	4.61	0.603	4.43
CCTACTGGGCCATCAGGTTATTGATATCAACGTT	4.67	4.48	0.284	0.0128	0.249	-0.153	-0.0218	-0.124	0.0589	0.589
AGAACGAGGGCAATGAGTTGGTAGCACGGGTGGC	3.11	2.58	0.246	-0.0657	-0.218	0.943	1.44	0.0918	-0.865	1.96
ATATGTAGGTTAGCTGGGGTCTTTCAGACTAGGC	6.49	5.47	0.793	0.845	0.937	1.68	0.227	0.915	0.444	0.946
CATACAGAGTCAGCTAGGCCAGAGTAGGGACGGC	-0.267	0.0883	0.15	0.197	-0.174	-0.875	-0.632	-0.635	-0.132	0.148
GCTGCTAGGTCAACTGATGGGCAGCTAAAGCTCG	4.79	4	-0.683	-0.478	0.434	1.1	-0.949	1.93	-0.663	4.1
